Assay: GAPDH versus PEG-3 reporter suppression – cell-based, luminescence, counter-screen for PEG-3 promoter inhibitor project, SAR follow-up (AID 651551)
Details: HeLa PEG-Prom / GAPDH luciferase reporter, 6 or 24 h, run 1, 6 h; at 99 µM (top of the series)

Q: Which inhibition % (higher = more inhibition) does the source give for `Cc1cc(NC(=O)c2ccccc2C)n(-c2nc3ccccc3[nH]2)n1` here?
A: Its inhibition % (higher = more inhibition) is 44.4%.

Q: Which inhibition % (higher = more inhibition) does the source give for `COCCCNC(=O)c1ccc(Cn2c(=O)c3ccccc3n(Cc3ccccc3C#N)c2=O)cc1` here?
A: The inhibition % (higher = more inhibition) was 25.3%.

Q: For `COc1ccc(-n2nc(C(=O)NCC(=O)Nc3cc(OC)c(OC)c(OC)c3)c3ccccc3c2=O)cc1OC`, which inhibition % (higher = more inhibition) is on record?
A: The inhibition % (higher = more inhibition) was 29.5%.

Q: With `CCCn1nc(C(=O)Nc2nc3ccccc3s2)c2ccccc2c1=O` as the compound, how does the inhibition % (higher = more inhibition) read?
A: Its inhibition % (higher = more inhibition) is 42.8%.

Q: With `O=C(Nc1nccs1)c1nn(-c2ccccc2)c(=O)c2ccccc12` as the compound, how does the inhibition % (higher = more inhibition) read?
A: The inhibition % (higher = more inhibition) was 28%.

Q: With `Cc1nc(NC(=O)c2ccccc2)sc1-c1csc(Nc2cccc(Cl)c2C)n1` as the compound, how does the inhibition % (higher = more inhibition) read?
A: Its inhibition % (higher = more inhibition) is 27%.

Q: For `COc1ccccc1Nc1nc(-c2sc(NC(=O)c3ccco3)nc2C)cs1`, which inhibition % (higher = more inhibition) is on record?
A: Its inhibition % (higher = more inhibition) is 51%.

Q: For `CCn1cc(C(=O)NCc2ccco2)c(=O)c2cc(S(=O)(=O)N3CCCC3)ccc21`, which inhibition % (higher = more inhibition) is on record?
A: Its inhibition % (higher = more inhibition) is 37.8%.

Q: With `CCCn1nc(C(=O)Nc2nc(-c3ccccn3)cs2)c2ccccc2c1=O` as the compound, how does the inhibition % (higher = more inhibition) read?
A: The inhibition % (higher = more inhibition) was 81.9%.

Q: With `Cc1nc(NC(=O)c2ccccc2)sc1-c1csc(Nc2ccccc2)n1` as the compound, how does the inhibition % (higher = more inhibition) read?
A: The inhibition % (higher = more inhibition) was 81.9%.

Q: With `Cc1ccc(Cl)cc1Nc1nc(-c2sc(NC(=O)c3ccco3)nc2C)cs1` as the compound, how does the inhibition % (higher = more inhibition) read?
A: The inhibition % (higher = more inhibition) was 35.5%.

Q: Which inhibition % (higher = more inhibition) does the source give for `CCn1nc(C(=O)Nc2nc(-c3ccccn3)cs2)c2ccccc2c1=O` here?
A: The inhibition % (higher = more inhibition) was 38.3%.

Q: Which inhibition % (higher = more inhibition) does the source give for `CCCn1nc(C(=O)Nc2nc(-c3ccncc3)cs2)c2ccccc2c1=O` here?
A: The inhibition % (higher = more inhibition) was 44.4%.

Q: Which inhibition % (higher = more inhibition) does the source give for `Cc1cc(NC(=O)c2cccc(C)c2C)n(-c2nc3ccccc3[nH]2)n1` here?
A: The inhibition % (higher = more inhibition) was 13.7%.

Q: With `COc1ccc(Cl)cc1Nc1nc(-c2sc(NC(=O)c3ccccc3)nc2C)cs1` as the compound, how does the inhibition % (higher = more inhibition) read?
A: The inhibition % (higher = more inhibition) was 44.4%.

Q: Which inhibition % (higher = more inhibition) does the source give for `Cc1cc(NC(=O)c2ccccc2C(F)(F)F)n(-c2nc3ccccc3[nH]2)n1` here?
A: The inhibition % (higher = more inhibition) was 89.3%.

Q: With `Cc1nc(NC(=O)c2ccccc2)sc1-c1csc(Nc2ccccc2Cl)n1` as the compound, how does the inhibition % (higher = more inhibition) read?
A: The inhibition % (higher = more inhibition) was 32%.

Q: Which inhibition % (higher = more inhibition) does the source give for `O=C(Nc1nc(-c2ccccc2)cs1)c1nn(-c2ccccc2)c(=O)c2ccccc12` here?
A: Its inhibition % (higher = more inhibition) is 32.8%.

Q: For `COc1ccc(-n2nc(C(=O)NCC(=O)Nc3ccc(OC)c(OC)c3)c3ccccc3c2=O)cc1`, which inhibition % (higher = more inhibition) is on record?
A: Its inhibition % (higher = more inhibition) is 69.4%.

Q: Which inhibition % (higher = more inhibition) does the source give for `Cc1cc(NC(=O)c2ccccc2)n(-c2nc3ccccc3[nH]2)n1` here?
A: Its inhibition % (higher = more inhibition) is 21.2%.

Q: For `COc1ccc(-n2nc(C(=O)NCC(=O)Nc3cccc(OC)c3)c3ccccc3c2=O)cc1`, which inhibition % (higher = more inhibition) is on record?
A: Its inhibition % (higher = more inhibition) is 31.1%.

Q: With `O=C(Nc1nc2ccccc2s1)c1nn(-c2ccccc2)c(=O)c2ccccc12` as the compound, how does the inhibition % (higher = more inhibition) read?
A: Its inhibition % (higher = more inhibition) is 27%.

Q: For `Cc1cc(NC(=O)c2ccccc2)n(-c2nc3ccccc3n2C)n1`, which inhibition % (higher = more inhibition) is on record?
A: The inhibition % (higher = more inhibition) was 28.6%.

From PubChem BioAssay AID651551 (Sanford-Burnham Center for Chemical Genomics, 2012)
